The source of these data is PubChem BioAssay (NCI).

Some test systems named below: HCT-15 colon; HT29 colon; SNB-75 CNS; SNB-19 CNS; U251 CNS; PC-3 prostate; SK-MEL-5 melanoma; UACC-62 melanoma; LOX IMVI melanoma; SK-MEL-28 melanoma; SK-MEL-2 melanoma; EKVX NSCLC; SN12C renal; UO-31 renal; TK-10 renal; ACHN renal; CAKI-1 renal; A498 renal; CCRF-CEM leukemia; MOLT-4 leukemia.
Assay in all cases: NCI-60 one-dose screen, 48 h (100 = growth as untreated, 0 = no growth, -100 = all killed)
What all share (details): 10 µM unless noted

The panel holds about 83,000 compounds, 20% with a hit somewhere; the sample as a whole holds those more often.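 A percent growth of 40 corresponds to 60% growth inhibition; 0 means no net growth; -100 means all cells died. Active threshold: below 10.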 Unmarked numbers belong to inactive results. Active and inactive are the calls of the source.

Take `C=C(C)[C@@H]1CC[C@]2(C)[C@H](C=CC3=C4C[C@@](C)(CO)CC[C@]4(C)CC[C@]32C)[C@@]1(C)CCCN`: the growth in the assay on HCT-15 colon was -82% (active); in the assay on HT29 colon it was -38.7% (active); in the assay on SNB-75 CNS, -6.45% (active); in the assay on SNB-19 CNS, 34.3%; in the assay with U251 CNS, -64.5% (active); with PC-3 prostate, -34% (active). The growth in the assay on SK-MEL-5 melanoma was 17.5%; in the assay with UACC-62 melanoma, 77.6%; in the assay on LOX IMVI melanoma it was -100% (active); in the assay with SK-MEL-28 melanoma, -79.8% (active); in the assay with SK-MEL-2 melanoma, -52.5% (active); in the assay on EKVX NSCLC, 42.5%. For the same compound, the growth in the assay with SN12C renal is -13.4% (active); in the assay on UO-31 renal it was 47.2%; in the assay with TK-10 renal it was -68.4% (active); in the assay with ACHN renal, -94.9% (active); in the assay with CAKI-1 renal it was -81.6% (active); in the assay on A498 renal, 68.3%. The values for the growth in the assay with CCRF-CEM leukemia and in the assay on MOLT-4 leukemia were 0.791% (active) and -10.5% (active), respectively.
Consider `CCN(CC)C(=O)C1=C(C)NC(=O)NC1c1ccc2c(c1)OCO2` (stereo not given), for which the growth with HCT-15 colon is 105%; in the assay on HT29 colon, 107%; in the assay with SNB-75 CNS, 93.3%; in the assay with SNB-19 CNS, 96.2%; in the assay with U251 CNS it was 102%; in the assay on PC-3 prostate, 98.5%. Moreover, the growth in the assay with SK-MEL-5 melanoma is 101%; in the assay on UACC-62 melanoma, 102%; in the assay on LOX IMVI melanoma, 95.6%; in the assay with SK-MEL-28 melanoma, 115%; in the assay with SK-MEL-2 melanoma, 108%; in the assay on EKVX NSCLC, 99%. For the same compound, the growth was 107% in the assay on SN12C renal; 81.4% in the assay with UO-31 renal; 100% with TK-10 renal; 103% in the assay with ACHN renal; 93.1% in the assay with CAKI-1 renal; 111% in the assay on A498 renal. Besides, the growth in the assay with CCRF-CEM leukemia and in the assay on MOLT-4 leukemia was 104% throughout.
Consider `Fc1cccc(-c2nc(-c3c[nH]c4ncccc34)cs2)c1`, for which the growth in the assay with HCT-15 colon is 82.9% [100 µM]; in the assay on HT29 colon, 76% [100 µM]; in the assay on SNB-75 CNS, -14.1% [100 µM] (active); in the assay on SNB-19 CNS, 70.8% [100 µM]; with U251 CNS, 33.7% [100 µM]; in the assay with PC-3 prostate it was 59.6% [100 µM]. Besides, the growth was 50.6% [100 µM] with SK-MEL-5 melanoma; 73.1% [100 µM] with UACC-62 melanoma; 74.3% [100 µM] in the assay on LOX IMVI melanoma; 89.2% [100 µM] with SK-MEL-28 melanoma; 117% [100 µM] with SK-MEL-2 melanoma; 28.6% [100 µM] with EKVX NSCLC. In addition, the growth in the assay with SN12C renal is 62.7% [100 µM]; in the assay on UO-31 renal, 61.1% [100 µM]; in the assay with TK-10 renal, 18% [100 µM]; in the assay on ACHN renal, 22% [100 µM]; in the assay with CAKI-1 renal it was -11.1% [100 µM] (active); in the assay on A498 renal, 76.6% [100 µM]. The growth is 72% [100 µM] with CCRF-CEM leukemia and 71.8% [100 µM] in the assay on MOLT-4 leukemia.
Take `Nc1cc(Br)cc2c1[nH]c(=O)c1ccccc12`: the growth with HCT-15 colon was 110%; in the assay with HT29 colon, 114%; in the assay with SNB-75 CNS, 81.7%; in the assay with SNB-19 CNS it was 102%; in the assay on U251 CNS, 90.7%; in the assay with PC-3 prostate it was 89.6%. Besides, the growth was 96.5% in the assay on SK-MEL-5 melanoma; 100% with UACC-62 melanoma; 95.5% with LOX IMVI melanoma; 101% with SK-MEL-28 melanoma; 112% in the assay on SK-MEL-2 melanoma; 82% in the assay on EKVX NSCLC. In addition, the growth with SN12C renal was 88.6%; in the assay on UO-31 renal it was 81.4%; in the assay on TK-10 renal, 104%; in the assay on ACHN renal it was 102%; in the assay with CAKI-1 renal, 82.5%; in the assay on A498 renal, 92.5%. For the same compound, the growth is 93.2% in the assay on CCRF-CEM leukemia and 80.5% in the assay on MOLT-4 leukemia.
Take `Cc1nc2ccccc2c(/C=C/c2ccc(F)cc2)c1C(=O)/C=C/c1ccccc1`: the growth in the assay with HCT-15 colon is -4.2% (active); with HT29 colon, 3.31% (active); in the assay on SNB-75 CNS, 12.1%; with SNB-19 CNS, 38.2%; in the assay on U251 CNS, -7.24% (active); with PC-3 prostate, 29.8%. Also, the growth in the assay on SK-MEL-5 melanoma is 27.4%; in the assay on UACC-62 melanoma, 26.1%; in the assay with LOX IMVI melanoma, -82.5% (active); with SK-MEL-28 melanoma, 19.4%; with SK-MEL-2 melanoma, 14.2%; in the assay with EKVX NSCLC, 38.2%. Besides, the growth in the assay on SN12C renal is 22.2%; in the assay on UO-31 renal it was 27.4%; with TK-10 renal it was 23.2%; in the assay with ACHN renal it was 11.6%; in the assay with CAKI-1 renal, 24.7%; in the assay with A498 renal it was 55.5%. Besides, the growth is 7.91% (active) in the assay with CCRF-CEM leukemia and 4.66% (active) in the assay with MOLT-4 leukemia.
Take `CN(C)/C(N)=N/N=C(\c1ccccc1)c1ccccn1`: the growth in the assay on HCT-15 colon is 90.5%; in the assay with HT29 colon it was 110%; with SNB-75 CNS it was 101%; with SNB-19 CNS, 106%; with U251 CNS it was 96.7%; in the assay on PC-3 prostate, 81.5%. For the same compound, the growth with SK-MEL-5 melanoma is 95.5%; with UACC-62 melanoma it was 105%; with LOX IMVI melanoma it was 93%; with SK-MEL-28 melanoma, 113%; in the assay with SK-MEL-2 melanoma it was 106%; with EKVX NSCLC, 112%. The growth in the assay with SN12C renal was 99.4%; with UO-31 renal, 83.6%; in the assay on TK-10 renal, 94.6%; with ACHN renal, 95.7%; in the assay with CAKI-1 renal it was 97.1%; with A498 renal, 105%. The growth in the assay on CCRF-CEM leukemia was 81.4%; in the assay on MOLT-4 leukemia it was 91.5%.
Turning to `[N-]=[N+]=NCC1OC(n2cnc3c(NC(=O)Nc4ccccc4)ncnc32)C2OC(=O)CC12` (stereo not given), the growth with HCT-15 colon is 91.2%; in the assay with HT29 colon it was 109%; in the assay on SNB-75 CNS, 93.7%; with SNB-19 CNS, 106%; in the assay with U251 CNS, 110%; in the assay on PC-3 prostate, 97.4%. In addition, the growth with SK-MEL-5 melanoma is 106%; in the assay on UACC-62 melanoma, 107%; with LOX IMVI melanoma it was 93.2%; with SK-MEL-28 melanoma, 118%; in the assay on SK-MEL-2 melanoma, 90.7%; in the assay with EKVX NSCLC it was 104%. Besides, the growth with SN12C renal is 118%; in the assay on UO-31 renal it was 78.8%; in the assay with TK-10 renal, 101%; in the assay with ACHN renal, 101%; in the assay with CAKI-1 renal, 101%; in the assay with A498 renal it was 100%. Also, the growth is 91.7% in the assay with CCRF-CEM leukemia and 84.6% with MOLT-4 leukemia.
